According to the supplement of paper PMC11732987, “Enantioselective OTUD7B fragment discovery through chemoproteomics screening and high-throughput optimisation” (Communications Chemistry, 2025):

Assays:
Experiment in all cases: log2 ratio of Biotin-Ahx-Ub-VS probe labelling (fragment/DMSO); higher = less target engagement (more negative = stronger competition), active = hit call of the paper (q ≤ 0.05, log2 ratio ≤ -1)
Conditions in all cases: compound concentration: 200 uM; treatment time: 3 h
USP34 = USP34 (UniProt Q70CQ2)
Chain of USP34 (Q70CQ2 whole entry, the tested form may be a part): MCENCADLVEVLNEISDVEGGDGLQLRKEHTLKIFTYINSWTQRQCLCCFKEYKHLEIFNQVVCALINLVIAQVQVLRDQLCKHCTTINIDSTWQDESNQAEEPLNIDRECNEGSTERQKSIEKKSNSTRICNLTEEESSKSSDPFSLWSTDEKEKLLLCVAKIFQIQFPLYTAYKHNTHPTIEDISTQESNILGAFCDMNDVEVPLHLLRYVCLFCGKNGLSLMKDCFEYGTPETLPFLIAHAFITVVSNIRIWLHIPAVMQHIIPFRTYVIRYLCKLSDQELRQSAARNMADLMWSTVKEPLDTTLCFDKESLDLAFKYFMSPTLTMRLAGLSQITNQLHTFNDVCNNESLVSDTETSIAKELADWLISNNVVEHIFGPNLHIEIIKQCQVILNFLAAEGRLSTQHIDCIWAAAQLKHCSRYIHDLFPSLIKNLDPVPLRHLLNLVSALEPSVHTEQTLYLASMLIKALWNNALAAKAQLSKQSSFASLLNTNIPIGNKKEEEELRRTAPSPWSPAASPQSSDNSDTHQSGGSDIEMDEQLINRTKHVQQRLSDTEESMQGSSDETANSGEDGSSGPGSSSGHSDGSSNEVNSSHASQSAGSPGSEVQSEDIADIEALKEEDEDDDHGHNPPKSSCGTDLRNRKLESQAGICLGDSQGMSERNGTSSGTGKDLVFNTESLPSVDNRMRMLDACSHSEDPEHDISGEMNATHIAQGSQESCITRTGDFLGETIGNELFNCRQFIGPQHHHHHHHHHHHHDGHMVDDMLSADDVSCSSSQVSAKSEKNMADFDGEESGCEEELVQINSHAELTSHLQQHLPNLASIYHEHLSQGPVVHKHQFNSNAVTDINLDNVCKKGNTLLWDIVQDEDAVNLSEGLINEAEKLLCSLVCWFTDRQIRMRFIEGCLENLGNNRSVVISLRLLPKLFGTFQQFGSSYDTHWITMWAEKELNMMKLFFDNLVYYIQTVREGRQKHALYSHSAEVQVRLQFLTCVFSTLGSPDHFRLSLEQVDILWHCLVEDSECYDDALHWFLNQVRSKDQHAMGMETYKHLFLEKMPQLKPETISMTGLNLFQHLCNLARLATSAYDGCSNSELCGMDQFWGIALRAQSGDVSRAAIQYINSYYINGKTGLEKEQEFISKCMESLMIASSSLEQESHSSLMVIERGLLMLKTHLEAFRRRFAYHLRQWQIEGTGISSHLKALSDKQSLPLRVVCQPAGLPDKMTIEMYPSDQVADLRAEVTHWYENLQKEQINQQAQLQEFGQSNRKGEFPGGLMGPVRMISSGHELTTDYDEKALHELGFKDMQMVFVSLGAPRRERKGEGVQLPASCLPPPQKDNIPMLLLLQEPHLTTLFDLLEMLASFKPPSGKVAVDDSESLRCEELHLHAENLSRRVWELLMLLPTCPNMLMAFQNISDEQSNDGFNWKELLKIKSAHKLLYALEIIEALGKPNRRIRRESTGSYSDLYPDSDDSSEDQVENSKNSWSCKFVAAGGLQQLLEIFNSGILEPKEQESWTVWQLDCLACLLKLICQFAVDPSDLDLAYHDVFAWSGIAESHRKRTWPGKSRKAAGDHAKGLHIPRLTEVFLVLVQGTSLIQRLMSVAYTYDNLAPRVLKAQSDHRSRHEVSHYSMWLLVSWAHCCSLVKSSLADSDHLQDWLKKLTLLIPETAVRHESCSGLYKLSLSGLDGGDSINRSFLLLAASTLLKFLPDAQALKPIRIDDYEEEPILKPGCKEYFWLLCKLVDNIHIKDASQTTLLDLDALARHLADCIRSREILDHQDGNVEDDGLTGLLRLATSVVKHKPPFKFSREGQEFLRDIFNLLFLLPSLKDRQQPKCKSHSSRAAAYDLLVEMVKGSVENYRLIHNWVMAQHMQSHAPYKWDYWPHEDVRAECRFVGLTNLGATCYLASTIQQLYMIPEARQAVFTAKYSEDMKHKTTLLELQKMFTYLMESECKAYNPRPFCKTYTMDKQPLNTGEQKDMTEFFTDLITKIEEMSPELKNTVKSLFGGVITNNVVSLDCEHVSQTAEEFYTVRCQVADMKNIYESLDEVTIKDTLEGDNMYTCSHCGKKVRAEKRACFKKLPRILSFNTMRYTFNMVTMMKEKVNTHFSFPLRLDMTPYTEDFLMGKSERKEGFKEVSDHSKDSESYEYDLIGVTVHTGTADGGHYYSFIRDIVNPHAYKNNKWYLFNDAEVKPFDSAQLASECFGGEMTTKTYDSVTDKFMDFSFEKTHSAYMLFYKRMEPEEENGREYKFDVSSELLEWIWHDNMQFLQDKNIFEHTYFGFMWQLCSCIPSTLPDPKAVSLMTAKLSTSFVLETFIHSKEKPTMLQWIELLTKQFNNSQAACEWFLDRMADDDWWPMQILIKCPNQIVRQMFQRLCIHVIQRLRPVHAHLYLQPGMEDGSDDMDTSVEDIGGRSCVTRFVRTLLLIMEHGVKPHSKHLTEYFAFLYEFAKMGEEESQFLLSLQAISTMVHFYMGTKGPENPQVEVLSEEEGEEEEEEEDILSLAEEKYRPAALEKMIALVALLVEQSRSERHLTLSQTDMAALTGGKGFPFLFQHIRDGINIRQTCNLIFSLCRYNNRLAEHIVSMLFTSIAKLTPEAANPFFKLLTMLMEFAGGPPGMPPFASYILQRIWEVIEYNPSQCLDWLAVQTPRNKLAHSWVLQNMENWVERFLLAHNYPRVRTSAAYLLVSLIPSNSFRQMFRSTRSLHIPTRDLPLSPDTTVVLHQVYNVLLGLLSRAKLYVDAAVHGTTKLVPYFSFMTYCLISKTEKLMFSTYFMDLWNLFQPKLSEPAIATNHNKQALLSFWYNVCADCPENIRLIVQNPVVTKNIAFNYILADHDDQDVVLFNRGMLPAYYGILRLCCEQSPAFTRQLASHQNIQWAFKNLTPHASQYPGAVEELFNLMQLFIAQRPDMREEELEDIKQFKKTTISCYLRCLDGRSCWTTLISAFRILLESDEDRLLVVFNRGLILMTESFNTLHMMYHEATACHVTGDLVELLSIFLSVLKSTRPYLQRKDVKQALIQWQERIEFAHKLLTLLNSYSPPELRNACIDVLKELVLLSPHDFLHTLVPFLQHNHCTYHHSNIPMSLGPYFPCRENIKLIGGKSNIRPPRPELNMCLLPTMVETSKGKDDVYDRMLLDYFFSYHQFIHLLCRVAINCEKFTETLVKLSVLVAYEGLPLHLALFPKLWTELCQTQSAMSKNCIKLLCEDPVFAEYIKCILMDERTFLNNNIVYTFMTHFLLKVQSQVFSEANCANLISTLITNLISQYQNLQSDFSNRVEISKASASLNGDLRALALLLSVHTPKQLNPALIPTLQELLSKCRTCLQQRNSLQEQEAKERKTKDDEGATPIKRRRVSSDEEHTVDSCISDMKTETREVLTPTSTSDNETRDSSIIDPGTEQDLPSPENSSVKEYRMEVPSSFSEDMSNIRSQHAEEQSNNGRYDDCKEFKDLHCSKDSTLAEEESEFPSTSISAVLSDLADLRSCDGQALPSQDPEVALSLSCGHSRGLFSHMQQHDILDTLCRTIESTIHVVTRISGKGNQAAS
Method in brief: (§1)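 Labelling with Biotin-Ahx-Ub-VS (0.5 µM final, 1 h) followed a 3 h triplicate treatment of HEK293T lysate (495 µg per sample, Tris/CHAPS/IGEPAL buffer with protease inhibitors) with fragment at 200 µM or vehicle. Labelled DUBs were NeutrAvidin-enriched, digested with LysC and trypsin, and run by diaPASEF LC-MS/MS. The values, average log2 fragment/vehicle ratios by unpaired t-test, come from global-median-normalised Spectronaut label-free quantities. Proteins with ≥2 unique peptides were used.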

USP36 = target: T1, USP36 (UniProt Q9P275)
T1 sequence (whole entry): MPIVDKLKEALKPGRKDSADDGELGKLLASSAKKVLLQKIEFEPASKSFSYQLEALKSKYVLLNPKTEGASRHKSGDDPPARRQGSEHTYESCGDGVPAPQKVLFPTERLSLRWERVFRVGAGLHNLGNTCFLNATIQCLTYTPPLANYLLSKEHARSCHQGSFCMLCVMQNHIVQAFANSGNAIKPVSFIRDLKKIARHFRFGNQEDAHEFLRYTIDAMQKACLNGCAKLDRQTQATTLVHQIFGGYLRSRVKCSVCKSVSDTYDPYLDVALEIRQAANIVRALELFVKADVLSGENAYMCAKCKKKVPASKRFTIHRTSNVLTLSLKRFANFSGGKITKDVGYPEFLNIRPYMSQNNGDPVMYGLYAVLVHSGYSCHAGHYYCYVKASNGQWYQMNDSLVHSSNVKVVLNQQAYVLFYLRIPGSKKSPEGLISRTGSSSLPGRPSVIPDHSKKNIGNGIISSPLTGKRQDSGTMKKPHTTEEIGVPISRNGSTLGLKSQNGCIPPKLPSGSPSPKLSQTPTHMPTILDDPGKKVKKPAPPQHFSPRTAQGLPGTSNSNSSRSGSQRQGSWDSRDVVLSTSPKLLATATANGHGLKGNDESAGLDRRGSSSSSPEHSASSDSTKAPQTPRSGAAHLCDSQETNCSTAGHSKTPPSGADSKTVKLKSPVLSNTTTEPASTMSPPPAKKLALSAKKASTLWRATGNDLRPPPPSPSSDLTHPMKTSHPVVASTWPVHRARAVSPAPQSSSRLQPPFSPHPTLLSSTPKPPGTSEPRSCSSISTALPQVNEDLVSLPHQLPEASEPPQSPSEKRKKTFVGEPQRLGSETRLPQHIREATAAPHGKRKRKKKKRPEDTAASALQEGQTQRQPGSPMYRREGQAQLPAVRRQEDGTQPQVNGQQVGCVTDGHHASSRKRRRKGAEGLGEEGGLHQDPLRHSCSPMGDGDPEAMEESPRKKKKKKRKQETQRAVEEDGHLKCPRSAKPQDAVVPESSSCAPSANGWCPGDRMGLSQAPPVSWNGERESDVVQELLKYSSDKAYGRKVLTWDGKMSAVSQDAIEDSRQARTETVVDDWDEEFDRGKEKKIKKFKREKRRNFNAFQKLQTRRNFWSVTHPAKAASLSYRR
Method in brief: as §1

USP38 = target: T2, USP38 (UniProt Q8NB14)
T2 sequence (whole entry): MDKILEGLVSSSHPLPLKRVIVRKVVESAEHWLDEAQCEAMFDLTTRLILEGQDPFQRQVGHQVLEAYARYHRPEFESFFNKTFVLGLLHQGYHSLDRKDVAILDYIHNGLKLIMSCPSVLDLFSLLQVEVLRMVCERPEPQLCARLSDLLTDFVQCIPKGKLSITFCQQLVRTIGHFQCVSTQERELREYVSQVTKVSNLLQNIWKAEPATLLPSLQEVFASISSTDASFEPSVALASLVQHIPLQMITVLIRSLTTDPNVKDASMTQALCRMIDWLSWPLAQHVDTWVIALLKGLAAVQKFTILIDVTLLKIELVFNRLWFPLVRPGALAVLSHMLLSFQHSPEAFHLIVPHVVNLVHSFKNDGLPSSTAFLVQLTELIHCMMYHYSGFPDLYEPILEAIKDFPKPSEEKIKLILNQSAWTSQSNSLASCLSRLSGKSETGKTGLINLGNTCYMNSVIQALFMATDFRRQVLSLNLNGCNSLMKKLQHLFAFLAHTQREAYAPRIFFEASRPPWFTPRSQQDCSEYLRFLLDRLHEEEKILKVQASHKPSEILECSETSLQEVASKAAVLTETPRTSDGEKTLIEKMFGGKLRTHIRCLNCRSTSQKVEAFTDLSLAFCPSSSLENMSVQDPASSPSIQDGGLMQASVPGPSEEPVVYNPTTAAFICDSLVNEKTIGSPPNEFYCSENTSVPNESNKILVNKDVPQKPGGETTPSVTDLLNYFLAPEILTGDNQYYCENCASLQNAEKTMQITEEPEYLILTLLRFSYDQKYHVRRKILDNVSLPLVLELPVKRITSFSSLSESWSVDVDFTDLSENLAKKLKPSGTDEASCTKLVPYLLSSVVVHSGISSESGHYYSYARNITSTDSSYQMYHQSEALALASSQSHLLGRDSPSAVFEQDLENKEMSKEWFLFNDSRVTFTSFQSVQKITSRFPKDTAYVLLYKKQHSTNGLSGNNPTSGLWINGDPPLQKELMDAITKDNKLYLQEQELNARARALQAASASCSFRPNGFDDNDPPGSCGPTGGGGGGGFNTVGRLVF
Method in brief: as §1

USP39 = target: T3, USP39 (UniProt Q53GS9)
T3 sequence (whole entry): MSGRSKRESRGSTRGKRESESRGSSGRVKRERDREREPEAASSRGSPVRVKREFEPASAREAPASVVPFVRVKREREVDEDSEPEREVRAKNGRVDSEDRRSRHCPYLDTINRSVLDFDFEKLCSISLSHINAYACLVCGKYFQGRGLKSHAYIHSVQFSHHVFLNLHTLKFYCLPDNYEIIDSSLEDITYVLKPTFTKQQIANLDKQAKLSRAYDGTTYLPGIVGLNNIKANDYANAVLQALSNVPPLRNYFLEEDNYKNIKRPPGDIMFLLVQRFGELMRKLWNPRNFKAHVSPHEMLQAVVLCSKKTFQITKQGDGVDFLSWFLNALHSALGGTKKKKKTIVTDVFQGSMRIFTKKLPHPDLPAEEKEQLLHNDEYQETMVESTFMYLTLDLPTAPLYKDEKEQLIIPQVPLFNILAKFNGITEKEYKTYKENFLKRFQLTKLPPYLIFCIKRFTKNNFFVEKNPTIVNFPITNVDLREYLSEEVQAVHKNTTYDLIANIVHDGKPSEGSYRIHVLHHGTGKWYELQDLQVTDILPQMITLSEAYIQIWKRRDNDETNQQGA
Method in brief: as §1

USP4 = target: T4, USP4 (UniProt Q13107)
T4 sequence (whole entry): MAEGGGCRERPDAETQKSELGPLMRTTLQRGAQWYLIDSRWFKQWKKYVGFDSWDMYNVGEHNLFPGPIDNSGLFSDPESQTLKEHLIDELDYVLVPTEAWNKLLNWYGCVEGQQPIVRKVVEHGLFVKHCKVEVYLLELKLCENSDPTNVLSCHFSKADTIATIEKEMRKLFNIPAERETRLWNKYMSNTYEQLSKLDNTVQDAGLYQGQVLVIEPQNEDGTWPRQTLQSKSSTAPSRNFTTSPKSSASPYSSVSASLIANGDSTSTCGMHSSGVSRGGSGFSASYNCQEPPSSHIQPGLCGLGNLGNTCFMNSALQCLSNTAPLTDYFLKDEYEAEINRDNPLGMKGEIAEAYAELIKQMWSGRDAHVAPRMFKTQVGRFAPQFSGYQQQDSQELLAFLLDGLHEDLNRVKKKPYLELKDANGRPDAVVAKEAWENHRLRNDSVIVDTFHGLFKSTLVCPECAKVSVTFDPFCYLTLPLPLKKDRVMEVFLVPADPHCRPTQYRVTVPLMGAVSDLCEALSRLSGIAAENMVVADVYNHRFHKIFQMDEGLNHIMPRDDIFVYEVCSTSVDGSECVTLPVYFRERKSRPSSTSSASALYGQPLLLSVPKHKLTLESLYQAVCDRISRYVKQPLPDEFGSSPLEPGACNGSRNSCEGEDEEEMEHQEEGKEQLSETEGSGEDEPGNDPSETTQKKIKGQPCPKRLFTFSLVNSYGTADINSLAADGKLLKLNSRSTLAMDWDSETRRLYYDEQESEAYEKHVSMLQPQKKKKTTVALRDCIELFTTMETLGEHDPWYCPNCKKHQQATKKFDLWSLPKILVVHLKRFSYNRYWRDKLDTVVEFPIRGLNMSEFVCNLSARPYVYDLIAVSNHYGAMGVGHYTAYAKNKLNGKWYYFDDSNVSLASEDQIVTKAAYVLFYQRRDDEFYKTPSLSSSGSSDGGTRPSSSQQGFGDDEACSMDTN
Method in brief: as §1

Measured: log2 ratio of Biotin-Ahx-Ub-VS probe labelling

CN(Cc1nc2ccccc2[nH]1)C(=O)CCl.Cl
inactive: USP34 -0.266 | USP36 0.0504 | USP38 0.056 | USP39 0.391 | USP4 -0.0216
